Results as given in PubChem BioAssay (EPA / NIEHS).
Inconclusive results are not listed. Calls of active or inactive are those of the source. The calls were made as follows, unless noted: active = hit-call score of the fitted dose curve at least 0.9, where 1 is the maximum; inactive = score below 0.9.

Tests used:
[1] = IUF_NPC2-5_viability_120hr: Viability Assessment at 120 hours in the Leibniz Research Institute for Environmental Medicine (IUF) Neural Progenitor Cell Migration and Differentiation Assay (NPC2-5) (AID 2284312)
Summary of the method: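 Alamar blue resorufin fluorescence read after 5 days of differentiation, with compound present from day 0 and replenished at day 3. Primary hNPC spheres on laminin-coated plates, 37C; seven concentrations plus solvent control, fitted against DMSO.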

[2] = CCTE_Deisenroth_5AR_NBTE_donor: CCTE's 5alpha-reductase NanoBRET Target Engagement Assay […], Deisenroth Lab (AID 2284319); settings: actives raise or lower the signal
Summary of the method: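 In this secondary endpoint, donor luminescence from SRD5A2-NanoLuc in transfected HEK293T flags artifacts. Test chemical (10 nM - 29.9 uM) is present five hours, tracer the last two; mock-tracer wells run plate-matched; data fitted bidirectionally against DMSO.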

[3] = CCTE_Deisenroth_5AR_NBTE_acceptor: CCTE's 5alpha-reductase NanoBRET Target Engagement Assay - Autofluorescence Screen, Deisenroth Lab (AID 2284321); settings: actives raise or lower the signal;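 also: compound fluorescence in the acceptor channel under 460 nm excitation flags autofluorescence artifacts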
Summary of the method: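 Acceptor fluorescence intensity was read as an artifact-detection endpoint. Test chemicals at an assumed nominal 100 uM were excited at 460 nm across three independent runs. Activity was fitted bidirectionally against DMSO.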

SRD5A2 (gene 6716) = assay: CCTE_Deisenroth_5AR_NBTE_ratio: CCTE's 5alpha-reductase NanoBRET Target Engagement Assay - Ratio, Deisenroth Lab (AID 2284322); settings: actives raise or lower the signal
Summary of the method: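 HEK293T transiently expressing SRD5A2-NanoLuc; cells exposed to chemical (8-point, 10 nM - 29.9 uM) for 5 h total, testosterone tracer added for final 2 h. NanoBRET acceptor/donor ratio (650/460 nm), bidirectional fit vs DMSO.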

IYD (gene 389434) = assay: CCTE_GLTED_hIYD: CCTE's human Iodotyrosine Deiodinase (xIYD) Inhibition Assay, Great Lakes Toxicology and Ecology Division (GLTED) Lab (AID 2284317; active = hit-call score of the fitted dose curve at least 0.9, where 1 is the maximum;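 also: cell-free human IYD enzyme made in baculovirus insect cells; iodide freed from monoiodotyrosine measured by cerium arsenite color change at 420 nm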)
Summary of the method: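 Absorbance change at 420 nm from the iodide-catalysed cerium-arsenic reaction reports free iodide released by human IYD from monoiodotyrosine. Enzyme, substrate and chemical are incubated 3 h; loss of signal is fitted relative to DMSO baseline.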

[4] = CCTE_Mundy_HCI_iCellGluta_NOG_NeuriteLength: CCTE's Neurite Outgrowth Assay in iCellGluta cells for Neurite Length, Mundy Lab (AID 2284318; active = hit-call score of the fitted dose curve at least 0.9, where 1 is the maximum)
Summary of the method: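 Automated high-content imaging of betaIII-tubulin (Alexa Fluor-488) and Hoechst-stained cells gave neurite length, normalized to the DMSO baseline.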

[5] = system: Brachyury (BRA) Protein Expression, Deisenroth Lab, TBXT (gene 6862); assay: CCTE_Deisenroth_DEVTOX-GLR_legacy_Bra: (Legacy) CCTE's DevTox GLR-Endo Assay Evaluation of Brachyury (BRA) Protein Expression, Deisenroth Lab (AID 2284329)
Summary of the method: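 Human pluripotent RUES2-GLR line was exposed twice during 48 h differentiation to a 10-point series, 1 nM - 200 uM. Fraction of Bra-positive cells was scored by imaging against pluripotent baseline and fitted after 0.2% DMSO subtraction.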

[6] = CCTE_Deisenroth_DEVTOX-GLR_legacy_CellCount: (Legacy) Viability Assessment in CCTE's DevTox GLR-Endo Assay, Deisenroth Lab (AID 2284331); settings: actives raise or lower the signal
Summary of the method: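 Seed RUES2-GLR 24 h; differentiate 48 h, dosing at 0 and 24 h; fix, stain nuclei; image 5 fields/well; count nuclei. Conc. 1 nM - 200 uM, single technical replicate, n=4 experiments; bidirectional fit vs 0.2% DMSO.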

[7] = VALA_TUBHUV_Agonist_CellCount: Viability Assessment in the VALA Sciences human Umbilical Vein Endothelial Tubule Formation (TUBHUV) Agonism Assay (AID 2284309; active = hit-call score of the fitted dose curve at least 0.9, where 1 is the maximum)
Summary of the method: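 HUVEC co-cultured 1:3 with HDF for 3 days in 10 ng/ml VEGF, then compounds added in VEGF medium for a further 3 days (72 h). Nuclear-stain/CD31 imaging cell count. Positive-direction fit versus 0.1% DMSO vehicle.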

[8] = VALA_TUBHUV_Antagonist_CellCount: Viability Assessment in the VALA Sciences human Umbilical Vein Endothelial Tubule Formation (TUBHUV) Antagonism Assay (AID 2284310; active = hit-call score of the fitted dose curve at least 0.9, where 1 is the maximum)
Summary of the method: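 HUVEC co-cultured with HDF (1:3) 3 days in 10 ng/ml VEGF, then 3 days with compounds in VEGF medium. Fixed, nuclear stain and CD31 immunofluorescence, imaged; cell counts fitted versus 0.1% DMSO, loss of signal read as lower viability.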

[9] = VALA_TUBIPS_Antagonist_TubuleLength: VALA Sciences human iPS-derived Endothelial Tubule Formation (TUBIPS) Antagonist Assay (AID 2284313; active = hit-call score of the fitted dose curve at least 0.9, where 1 is the maximum)
Summary of the method: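 Cells grown 3 days with 10 ng/ml VEGF, then exposed to compounds in VEGF medium for another 3 days. After fixation, nuclear stain and CD31 immunofluorescence imaging gave mean total tubule length against 0.1% DMSO; suramin (100 uM) inhibition control.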

[10] = VALA_MIGHUV2_WoundArea: VALA Sciences human Umbilical Vein Endothelial Cell Migration (MIGHUV) Assay, Area of Scratch Wound after Recovery (AID 2284316; active = hit-call score of the fitted dose curve at least 0.9, where 1 is the maximum)
Summary of the method: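 HUVEC seeded at 9000 cells/well, scratched after 24 h; test chemical added within 30 min, 6-point concentration response in triplicate (0.1% DMSO vehicle). After 24 h wound recovery, cells fixed and Hoechst-stained nuclei in wound area imaged; Cytochalasin D reference control.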

[11] = VALA_TUBIPS_Antagonist_CellCount: Viability Assessment in the VALA Sciences human iPS-derived Endothelial Tubule Formation (TUBIPS) Antagonism Assay (AID 2284335; active = hit-call score of the fitted dose curve at least 0.9, where 1 is the maximum)
[12] = VALA_MIGHUV1_ScratchOnly_WoundArea: VALA Sciences human Umbilical Vein Endothelial Cell Migration (MIGHUV) Assay, Area of Scratch Wound Inhibited Recovery (AID 2284336; active = hit-call score of the fitted dose curve at least 0.9, where 1 is the maximum)
Summary of the method: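 HUVEC monolayers (9000 cells/well) were scratched after 24 h, dosed within 30 min (six concentrations, triplicate, 0.1% DMSO), allowed 24 h recovery, then fixed. Hoechst-stained nuclei in the wound imaged; cytochalasin D as reference.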

[13] = VALA_TUBHUV_Agonist_TubuleLength: VALA Sciences human Umbilical Vein Endothelial Tubule Formation (TUBHUV) Agonism Assay (AID 2284337; active = hit-call score of the fitted dose curve at least 0.9, where 1 is the maximum)
Summary of the method: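 HUVEC co-cultured with fibroblasts (1:3) 3 days in 10 ng/ml VEGF, then 3 days with compound plus VEGF; 0.1 % DMSO neutral control. Fixed, nuclear and CD31 stained; tubule length by fluorescence imaging.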

## CN1CCC[C@H]1c1cccnc1
[1]
  outcome: inactive

## CCCCCCCCOC(=O)CCCCCCCCC(=O)OCCCCCCCC
[2]
  outcome: inactive
[3]
  outcome: inactive
SRD5A2 (gene 6716)
  outcome: inactive

## O=C1OC2(c3ccccc31)c1cc(Br)c(O)c(Br)c1Oc1c2cc(Br)c(O)c1Br
IYD (gene 389434)
  AC50: 42.2 µM (active)
[2]
  outcome: inactive
[3]
  outcome: inactive
SRD5A2 (gene 6716)
  AC50: 7.55 µM (active)

## CCC(=C(c1ccc(O)cc1)c1ccc(OCCN(C)C)cc1)c1ccccc1
IYD (gene 389434)
  outcome: inactive

## OCCC(F)(F)C(F)(F)C(F)(F)C(F)(F)C(F)(F)C(F)(F)F
[4]
  outcome: inactive

## C[C@@H]1C[C@H]2[C@@H]3CCC4=CC(=O)C=C[C@]4(C)[C@@]3(F)[C@@H](O)C[C@]2(C)[C@@]1(O)C(=O)COP(=O)(O)O
[5]
  outcome: inactive
[6]
  outcome: inactive

## CCCCCCCCCCCCc1ccccc1S(=O)(=O)O
[7]
  AC50: 1.98 µM (active)
[8]
  outcome: inactive
[9]
  outcome: inactive
[10]
  outcome: inactive
IYD (gene 389434)
  AC50: 34.4 µM (active)
[11]
  outcome: inactive
[12]
  outcome: inactive
[13]
  AC50: 15.6 µM (active)

## CCCCCCCCCCCCCC[N+](C)(C)C
IYD (gene 389434)
  AC50: 88.3 µM (active)
[2]
  AC50: 42.7 µM (active)
[3]
  AC50: 26.2 µM (active)
SRD5A2 (gene 6716)
  AC50: 75.1 µM (active)

## COCC(C)O (configuration not stated)
[2]
  outcome: inactive
[3]
  outcome: inactive
SRD5A2 (gene 6716)
  outcome: inactive

## CC(O)CO (configuration not stated)
[5]
  outcome: inactive
[6]
  outcome: inactive

## COCC(C)OCC(C)O (configuration not stated)
[2]
  outcome: inactive
[3]
  outcome: inactive
SRD5A2 (gene 6716)
  outcome: inactive
